A selection: hits, their analogues and other compounds. The true share with any hit is near 7.5%.
FLuc modulator: qHTS profiling assay for firefly luciferase inhibitor/activator using purifed enzyme and Km concentrations of substrates (counterscreen for miR-21 project). Luciferin 4-monooxygenase (Photinus pyralis), P08659. purified FLuc, Km substrates, luminescence inhibition. AID 588342, 2011. Potency, µM (highest dose often 57.5 µM), inactives show at the top dose activity change, negative = inhibition, most hits filed as inhibitors. actives 6.9% (n = 360,000);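 note: plate controls were vehicle for no effect and reference inhibitor for full effect; nearly all actives have a fitted effect of over 55% in size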
Target sequence (P08659 whole entry, looked up): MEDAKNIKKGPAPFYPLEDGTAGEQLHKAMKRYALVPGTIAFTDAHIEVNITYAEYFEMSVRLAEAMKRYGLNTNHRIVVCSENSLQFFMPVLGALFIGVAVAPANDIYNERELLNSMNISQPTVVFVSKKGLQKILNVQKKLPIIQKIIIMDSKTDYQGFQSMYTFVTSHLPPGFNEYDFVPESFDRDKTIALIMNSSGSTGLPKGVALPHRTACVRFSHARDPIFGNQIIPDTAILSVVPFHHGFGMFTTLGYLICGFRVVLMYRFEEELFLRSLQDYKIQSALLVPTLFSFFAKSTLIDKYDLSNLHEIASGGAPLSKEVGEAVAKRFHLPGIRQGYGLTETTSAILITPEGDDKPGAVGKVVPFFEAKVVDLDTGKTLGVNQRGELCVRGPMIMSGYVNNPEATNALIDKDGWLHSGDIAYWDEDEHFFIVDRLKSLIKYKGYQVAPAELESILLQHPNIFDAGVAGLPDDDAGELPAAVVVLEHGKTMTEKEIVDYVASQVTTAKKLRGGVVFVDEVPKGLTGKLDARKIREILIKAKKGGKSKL
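Purified P. pyralis luciferase, 10 nM final, with Km-level 10 uM D-luciferin and 10 uM ATP in 50 mM Tris acetate pH 7.5, 10 mM Mg acetate, 0.01% Tween-20, 0.05% BSA; 6-point qHTS titration about 60 µM downward; luminescence read.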
Rab9 promoter act: qHTS Assay for Rab9 Promoter Activators; Potency, µM (titrated, usually from 9.22 µM), for the others: top-dose activation, negative = inhibition, hits mostly activators; Huh7 Rab9 promoter-luciferase reporter, luminescence, 24 h; actives 2.8% (n = 320,000); note: % of control where 0% means no effect; nearly all actives have a fitted effect of over 60% in size
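Luminescence from Amplite-detected luciferase (10 minutes, ambient) reports Rab9 promoter activation. Before that, stable Rab9-luciferase Huh7 cells (1500/well, reduced-serum OP-MEM I plus 10% FBS) were exposed to compound for 24 hours at 37C.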
SMN2 splice up: qHTS Assay for Enhancers of SMN2 Splice Variant Expression; actives 2.8% (n = 210,000); Potency, µM (titrated, usually from 46.1 µM), without a hit: at the top dose activity change, positive = activation, actives largely listed as activators; HEK293 SMN2-luciferase splicing reporter, luminescence, 30-36 h; note: % of control where 0% means no effect; nearly all actives have a fitted effect of over 55% in size
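qHTS luciferase splicing reporter: luminescence rises when SMN2 exon 7 is included in transfected HEK293 cells. Compound exposure lasted 30-36 h at 37C, with 4.5 mM final sodium butyrate as control, followed by a ONE-Glo read.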
Luc counter: Counterscreen for Luciferase (Kinase-Glo TM) Inhibition; Luciferin 4-monooxygenase (Photuris pensylvanica), Q27757; Kinase-Glo luciferase, ATP luminescence, 8 min; actives 0.28% (n = 200,000); AID 1379, 2008; Potency, µM (top dose mostly 38.3 µM), for inactives: at the highest dose activity change, negative = inhibition, hits mostly inhibitors; note: % is set by controls: 0 for no effect and ±100 for the full control effect; nearly all actives have a fitted effect of over 60% in size
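Inhibition of Kinase-Glo luciferase light generation was assessed at 10 uM ATP in pH 7.2 imidazole buffer, with luminescence measured after eight minutes at ambient temperature.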
ELG1 genotox: qHTS screen for small molecules that induce genotoxicity in human embryonic kidney (HEK293T) cells expressing luciferase-tagged ELG1; actives 1.3% (n = 330,000); AID 504466, 2011; HEK293T ELG1-luciferase reporter, luminescence, 16 h; Potency, µM (top dose mostly 46 µM), inactives show top-dose activity change, positive = activation, actives largely listed as activators; note: % of control where 0% means no effect; nearly all actives have a fitted effect of over 60% in size
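After overnight (16 hr) compound treatment at 37 °C, ELG1-luciferase HEK293T cells were lysed with ONE-Glo; luminescence quantified 30 min later at room temperature.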
NPC1 prom act: qHTS Assay for NPC1 Promoter Activators. actives 2.4% (n = 320,000). Potency, µM (doses to about 9.22 µM), for inactives: at the highest dose activation, hits mostly activators. Huh7 NPC1 promoter luciferase reporter, 24 h; note: % of control where 0% means no effect; nearly all actives have a fitted effect of over 60% in size
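Luminescence from an NPC1 promoter-driven luciferase reporter in stably transfected Huh7 cells was measured after 24 h compound treatment at 37 °C, followed by 10 min ambient incubation with luciferase detection reagent.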
* marks the source's active call; other numbers are inactive results; ? = inconclusive; · = not tested or not shown. Calls come from the whole dose curve; as a rule, active = well fitted curve in the direction sought with a large enough effect; inconclusive = small, poorly fitted or top-dose-only effect, or another doubt; inactive = no such curve, though single readings can be large; an effect the other way counts as inactive or inconclusive. Potency is the fitted concentration of half-maximal effect.

SMILES | FLuc modulator | Rab9 promoter act | SMN2 splice up | Luc counter | ELG1 genotox | NPC1 prom act
Cc1cc(NC(=O)c2ccc(N3CCCC3)c([N+](=O)[O-])c2)no1 | -8% | 12% | 10% | 3% | 7% | 7%
COc1cccc(-c2csc(N3CCN(C(=S)NCC(C)C)CC3)n2)c1 | ? | -5% | · | · | -3% | -1%
CC(=O)Oc1ccc2occ(C(=O)c3cccs3)c2c1 | 13µM* | ? | -1% | 0% | ? | ?
Fc1ccc(CSc2nc3ncccc3[nH]2)cc1 | 13µM* | ? | ? | -9% | ? | ?
Cn1ncc(Cl)c1C(=O)Nc1nc2ccc(Cl)cc2s1 | 2.1µM* | ? | 3.5µM* | -18% | ? | 3.2µM*
CCCn1nc(C(=O)OCC(=O)Nc2ccc(C)cc2)c2ccccc2c1=O | · | · | · | · | 3% | ·
CN(Cc1nc(-c2ccccc2)no1)C1CCOCC1 | 17µM* | ? | · | · | ? | 2.5µM*
Cc1c(N)cccc1-c1nc2ccccc2[nH]1 | 24µM* | 30% | 10µM* | -9% | 18% | 25%
O=C(/C=C/c1cccc(Cl)c1)NCc1cccs1 | ? | 8% | -2% | -1% | 2% | 10%
Nn1c(-c2cccs2)nc2sc3c(c2c1=O)CCCC3 | 2.4µM* | 6.3µM* | 6.3µM* | -11% | 2.3µM* | 1%
Cc1nc(N)sc1N=Nc1ccc(F)cc1 | 12µM* | ? | 12% | -2% | 12µM* | ?
CCOC(=O)c1cccc(NC(=O)CC(c2ccc(F)cc2)N2Cc3ccccc3C2=O)c1 (stereo not given) | -2% | · | · | · | · | ·
Cc1ccc(-n2c(C)cc(/C=N/NC(=O)CC3(C)OCCO3)c2C)c(C)c1 | ? | 1% | -48% | -3% | -1% | 1%
CCOC(=O)c1ccc(NC(=O)N(CC)CC)cc1 | 19µM* | 2.5µM* | 11µM* | 1% | 16µM* | ?
O=C(Oc1ccc(/C=N/NC(=O)c2ccccc2O)cc1)c1ccccc1 | ? | -3% | -2% | -2% | ? | 2%
Cc1cccnc1Nc1nc(-c2ccccn2)cs1 | ? | -1% | · | -7% | 5.8µM* | ?
Cn1cccc1C(=O)/C(C#N)=C/c1ccc(F)cc1 | 6.7µM* | -4% | · | · | 1% | 2%
Cc1cccc(Nc2nnc(SCC(=O)NCc3cccs3)s2)c1C | -17% | -3% | 8% | 0% | -1% | -4%
CCC12CN3CC(C)(CN(C1)C3c1c[nH]c3ccc(OC)cc13)C2=O (stereo not given) | -6% | · | -6% | · | · | ·
CCN1CCN(C(=O)CNC(=O)c2nn(-c3ccc(OC)cc3)c(=O)c3ccccc23)CC1 | 4.8µM* | 6% | · | · | 15% | 0%
O=C(O)Cc1sc(N/N=C\c2ccncc2)nc1-c1ccccc1 | 15µM* | -5% | · | · | -1% | -5%
CC(C)(C)c1ccc(COC(=O)CN2C(=O)NC3(CCCC3)C2=O)cc1 | 2% | -2% | · | · | -3% | 9%
COc1ccc(-c2nc3sc(CCNC(=O)c4ccc(C(C)(C)C)cc4)c(C)n3n2)cc1 | 4.8µM* | · | · | · | · | ·
Cc1ccccc1S(=O)(=O)Oc1ccc2ccc(O)cc2c1 | 17µM* | -3% | · | · | 8% | 26%
COc1cc(C=C2C(=O)c3ccccc3C2=O)cc(OC)c1OC | ? | 1% | -21% | 0% | ? | -9%
SMILES | FLuc modulator | Rab9 promoter act | SMN2 splice up | Luc counter | ELG1 genotox | NPC1 prom act
COc1ccc(CNc2nc3ccccc3n2C)c(OC)c1 | 12µM* | 2.5µM* | · | -16% | ? | 3.2µM*
O=C1c2cccnc2C(=O)N1Cc1ccc(S(=O)(=O)N2CCOc3ccccc32)cc1 | 3% | 0% | · | · | -1% | -3%
COc1ccccc1NC(=O)COC(=O)C12CC3CC(CC(Cl)(C3)C1)C2 | 15µM* | 0% | 0% | 0% | 1% | -1%
CC1=NN(c2ccccc2)C(=O)C1N=Nc1ccc(N)cc1 (stereo not given) | ? | -12% | -43% | -13% | -3% | -8%
Nc1c(C(=O)NC2CCCC2)c2nc3ccccc3nc2n1N | 17µM* | 6% | · | · | 2% | 13%
O=C(N/N=C/c1ccc(F)cc1)c1cc(-c2ccco2)nc2ccccc12 | 3µM* | -4% | 6% | -4% | 1% | -18%
Cc1cc(SCC(=O)N/N=C/c2ccc(O)c(O)c2)c(C)cc1Br | 6% | 1% | 18% | -2% | -9% | -7%
COCCNc1nc2sc3c(c2c(=O)n1Cc1ccco1)CCCCC3 | ? | 2µM* | 32µM* | 1% | ? | ?
CCOC(=O)Cc1csc(NC(=O)COc2ccc3ccccc3c2)n1 | 13µM* | -6% | -7% | -2% | 0% | 1%
Cc1ccc(C(=O)CSc2nnc(-c3ccco3)n2Cc2ccccc2)cc1 | ? | ? | 19% | -8% | 13% | ?
Cc1cc(C(=O)Nc2ccc(S(=O)(=O)N3CCOCC3)cc2)ccc1[N+](=O)[O-] | 3% | 1% | · | · | -5% | -5%
COc1ccc(NC(=O)CSc2ccccn2)cc1 | ? | ? | ? | -4% | 16% | 21%
CCc1ccc(OCc2nc(-c3ccc(OC)cc3)no2)c(Br)c1 | -19% | · | · | · | · | ·
CCn1cc(C(=O)NCCCN(CC(C)C)CC(C)C)c(=O)c2cc(S(=O)(=O)N3CCOCC3)ccc21 | 1% | 0% | · | · | 3% | -4%
Fc1ccc(-c2nnc(CSc3nnc4ccccn34)o2)cc1 | ? | ? | ? | 0% | ? | ?
NC(=O)c1c(NC(=O)c2cccc(N3C(=O)CCC3=O)c2)sc2c1CCCCC2 | 0.95µM* | ? | · | · | 15% | 30%
O=C(CCCCCn1c(=O)c2sccc2n(CC(=O)Nc2cc(C(F)(F)F)ccc2Cl)c1=O)NCc1ccccc1Cl | 4% | · | -10% | · | · | ·
O=C(COC(=O)CN1C(=O)C(=O)c2ccccc21)OCN1C(=O)c2ccccc2C1=O | 3% | 4% | -15% | -3% | 0% | 1%
O=C1CCC(C(=O)Nc2cccc3ccccc23)N1 (stereo not given) | 3% | -2% | 7.9µM* | 0% | 3% | -2%
COC(=O)C(Cc1ccc(O)cc1)NC(=O)c1ccccc1 (stereo not given) | 19µM* | -3% | 29% | -16% | 0% | -5%
O=C(NCc1cccnc1)c1ccc(NC(=O)c2ccc([N+](=O)[O-])cc2)cc1 | 2% | 4% | · | · | -21% | -3%
CN(c1ccccc1)S(=O)(=O)c1nnc(NC(=O)c2ccco2)s1 | -21% | 1% | · | · | 0% | 1%
Cc1cc(NC(=O)c2n[nH]c(=O)c3ccccc23)ccc1Br | 5% | 5µM* | · | · | ? | ?

Screening results as filed in PubChem.
